# Measured values taken from PubChem BioAssay AID504834 (National Center for Advancing Translational Sciences (NCATS), 2011).
# Several values for one entry are separate records, joined by “and”; a condition that tells them apart may be missing. Equal entries are not always repeated. Out of some 320,000 compounds screened, about 22,000 (6.9%) were called active. A call without a number means that no potency is given here. Inconclusive results (about 27%) are left out. This is one part of a sample in which actives are shown more often than they occur. Calls come from the whole dose curve; as a rule, active = well fitted inhibition curve with a large enough effect; inconclusive = small, poorly fitted or top-dose-only effect, or another doubt; inactive = no such curve, though single readings can be large or run the other way. More than one record can exist for a structure, and the calls need not agree.
# Test: Primary qHTS for delayed death inhibitors of the malarial parasite plastid, 96 hour incubation
# Settings: P. falciparum luciferase reporter growth; series mostly up to 28.7 µM
# Outline: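 Two-generation exposure (96 h) targets delayed-death phenotype. Reporter parasites carrying integrated firefly luciferase, in red cells at 2% hematocrit and 0.05% parasitemia final, kept at 37 C, 5% CO2; luminescence loss indicates inhibition.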
# Potency is the fitted concentration of half-maximal effect.
row,Structure (SMILES),Potency
1,COc1ccc(Nc2ncnc3sc(-c4ccccc4)cc23)c(OC)c1,inactive
2,O=C(/C=C/c1ccc(Cl)c([N+](=O)[O-])c1)c1cccnc1,inactive
3,O=C(O)CC1(CC(=O)Nc2cccc(C(F)(F)F)c2)CCCC1,inactive
4,CC(C)(C)c1ccc(Oc2ccc(N)cc2)cc1,inactive
5,C=CCc1c(C)nc2cc(-c3ccccc3)[nH]n2c1=O,inactive
6,COc1ccc(NC(=O)CSc2nnc(Cc3ccccc3)c(=O)n2N)cc1,inactive
7,CCOC(=O)C1=C(CN2CCCCCC2)NC(=O)NC1c1cccc([N+](=O)[O-])c1 (centres undefined),inactive
8,O=C(NCC#CCSc1nnc(-c2cccc3ccccc23)o1)c1cccs1,inactive
9,CC1C(=O)Nc2ccccc2N1C(=O)c1c(F)cccc1F (centres undefined),inactive
10,O=C(C1=C[C@H](c2coc3ccccc3c2=O)C[C@H](OCc2ccc(CO)cc2)O1)N1CCN(Cc2ccccc2)CC1,5.86 µM (active)
11,COc1ccc(CNC(=O)CN(C(=O)c2csnn2)c2cnc3ccccc3c2)cc1,inactive
12,Cc1ccc(O)c(NC(=O)c2cc(-c3ccco3)on2)c1,inactive
13,Cc1nccn1CCCNC(=O)CC1C(=O)NCCN1Cc1ccc(Cl)c(F)c1 (centres undefined),inactive
14,O=C(Nc1cc(S(=O)(=O)N2CCOCC2)ccc1OCC(F)(F)F)c1ccc(N2CCCC2=O)cc1,inactive
15,N/C(=N\OC(=O)/C=C/c1ccccc1)c1ccc(Br)cc1,inactive
16,Cc1ccc(COC(=O)CN2C(=O)NC3(CCCC3)C2=O)cc1,inactive
17,O=C(Cc1ccccc1)N1CCN(S(=O)(=O)c2ccc([N+](=O)[O-])cc2)CC1,inactive
18,CC[C@H]1CN2CCc3cc(OC)c(OC)cc3[C@@H]2C[C@@H]1C[C@H]1NCCc2cc(OC)c(OC)cc21,0.0738 µM (active)
19,Cc1ccc(NC(=O)CCCNC(=O)c2ccc(Cl)cc2)cc1S(=O)(=O)N1CCCCC1,inactive
20,CCN(CC)CCNC(=O)c1cc(S(C)(=O)=O)ccc1OC,inactive
21,CCOC(=O)C1CCCN(S(=O)(=O)c2ccc3c(c2)C(C)(C)C(=O)N3C)C1 (centres undefined),inactive
22,O=C(NCCCn1ccnc1)c1cc(Br)c(Br)s1,inactive
23,CC1CCCCN1S(=O)(=O)c1ccc(S(=O)(=O)N(CC(=O)Nc2ccccc2)Cc2cccs2)cc1 (centres undefined),4.65 µM (active)
24,CCOC(=O)CN1CC23C=CC(O2)C(C(=O)Nc2ccc(F)cc2)C3C1=O (centres undefined),inactive
25,O=C(NCc1ccncc1)C(=O)NCc1ccco1,inactive
26,COc1ccc(C23NCCN2C(=O)c2ccccc23)cc1 (centres undefined),inactive

row,Structure (SMILES),Potency
1,C/C(=N\OCC(=O)O)c1ccc(Cl)cc1,inactive
2,CCCOc1cccc(C(=O)Nc2nnn(CCC)n2)c1,4.65 µM (active)
3,CCC(C)(C)NC(=O)C(c1cccn1C)N(Cc1ccc(C)cc1)C(=O)Cn1nnc2ccccc21 (centres undefined),inactive
4,CCCC(NC(=O)c1ccccc1)c1nc2ccccc2n1Cc1ccc(C(=O)OC)o1 (centres undefined),8.28 µM (active)
5,CCn1nc(C)c(/C=N/NC(=O)Cc2ccc(Cl)cc2)c1C,inactive
6,CN(C(=O)CSc1nnc(-c2ccc3c(c2)OCO3)o1)C1CCS(=O)(=O)C1 (centres undefined),inactive
7,COc1ccc2[nH]c(C(=O)N/N=C/c3cc(OC)c(OC)c(OC)c3)cc2c1,5.86 µM (active)
8,Cc1ccc(NC(=O)Cc2nc(COC(=O)C(C)NS(=O)(=O)c3ccc(C)cc3)cs2)cc1 (centres undefined),inactive
9,COc1ccc(CCN(C(=O)COc2ccccc2)c2nc(-c3ccccc3)cs2)cc1OC,11.7 µM (active)
10,CCC1=Nc2cc(C(=O)NCCCN3CCOCC3)ccc2Sc2ccc(Br)cc21,inactive
11,COC(=O)c1ccccc1OCC(=O)N1CCN(c2ccc(Cl)cc2)CC1,inactive
12,CCC1CCCCN1C(=S)Nc1ccc(SC(F)F)cc1 (centres undefined),inactive
13,CC(Sc1nnc(-c2ccccc2F)n1C1CC1)C(N)=O (centres undefined),inactive
14,Cc1cc(=O)oc2cc(OC(C)C(=O)Nc3ccc(N4CCOCC4)cc3)ccc12 (centres undefined),inactive
15,O=C(NCc1cccnc1)c1cc(S(=O)(=O)N2CCOCC2)c(Cl)cc1Cl,inactive
16,CC1(C)CCc2nc(SCc3ccccc3)c(C#N)cc2C1,6.57 µM (active)
17,Cc1cc(OC(=O)c2ccc(OC(C)C)cc2)c([N+](=O)[O-])c(=O)[nH]1,inactive
18,O=C(NC1CCCC1)C(c1ccc(Cl)cc1)N(C(=O)c1csnn1)C1CC1 (centres undefined),inactive
19,Cc1ccc(C(=O)N2CC(=O)Nc3ccccc32)o1,inactive
20,COc1ccc(C2Nc3ccccc3C(=O)N2Cc2ccccc2)cc1Cn1nnc2ccccc21 (centres undefined),3.29 µM (active)
21,O=C(NNC(=O)c1cc(S(=O)(=O)N2CCCCC2)ccc1Cl)c1ccccc1O,inactive
22,c1ccc2c(c1)CCc1snnc1-2,inactive
23,CSCCC(=O)N1CCCC(CNC(=O)c2ccccc2Cl)C1 (centres undefined),inactive
24,Cc1ccc2[nH]c3c(=O)n(CC(=O)NCCc4ccc(Cl)cc4)ncc3c2c1,13.1 µM (active)
25,CCN1N=C(c2ccccc2)CCC1=O,inactive
26,O=C(COC(=O)c1cc(S(=O)(=O)N2CCOCC2)ccc1Cl)NCCc1ccccc1,inactive

row,Structure (SMILES),Potency
1,O=C(Cc1cccc2ccccc12)NCCC1=CCCCC1,inactive
2,Cc1ccc(C)c(C(=O)N2CCC(n3nccc3NC(=O)C3CC3)CC2)c1,inactive
3,COc1ccc(C)cc1NC(=O)NCCCCc1ccccc1,inactive
4,Cc1ccsc1/C=C1\SC(N2CCOCC2)=NC1=O,inactive
5,COc1ccc(C(=O)OCC(=O)NCCCc2ccccc2)cc1OC,inactive
6,CC(=O)Nc1ccc(NC(=O)CCN2C(=O)C3CC=CCC3C2=O)cc1 (centres undefined),inactive
7,Fc1cnc(N2CCOCC2)nc1NCc1ccccc1,2.94 µM (active)
8,Cc1cc(C)cc(OCC(=O)Nc2ccc(S(=O)(=O)Nc3ccccn3)cc2)c1,1.65 µM (active)
9,O=c1[nH]c(-c2cccs2)nc2ccccc12,inactive
10,Cc1nn(CC(=O)NCC2CCCO2)c(=O)c2cc3ccccc3n12 (centres undefined),inactive
11,O=C(COC(=O)c1ncc(Cl)c(Cl)c1Cl)NC1CCS(=O)(=O)C1 (centres undefined),inactive
12,O=C(Nc1cccc(-c2cccc(Cl)c2)c1)C1CCN(C2CCC2)CC1,10.4 µM (active)
13,CC(=O)Nc1ccc(Nc2cc(C)nc(Nc3ccc(NC(C)=O)cc3)n2)cc1,2.94 µM (active)
14,CCCc1cc(C(=O)N2CCCC(CO)(CCCc3ccccc3)C2)n(C)n1 (centres undefined),inactive
15,O=C(NCc1ccc2c(c1)OCO2)c1sccc1Br,inactive
16,CCCNC(=O)c1onc(CSc2ccc(F)cc2)c1C(=O)NC(C)C,11.7 µM (active)
17,CCc1cccc(NC(=O)COC(=O)c2cc(=O)c3ccccc3o2)c1,inactive
18,O=C(/C=C/c1ccccc1[N+](=O)[O-])OCC(=O)N1CCCC1,inactive
19,O=C(CCN1C(=O)[C@H]2CC=CC[C@H]2C1=O)NCc1nc(-c2ccccc2)no1,inactive
20,NCC(O)c1ccc(O)cc1 (centres undefined),inactive and 4.26 µM (active)
21,Cc1ccc(NC(=O)CCN2CCc3ccccc3C2)cc1,inactive
22,Cn1ccc(NC(=O)Nc2ccc(Cl)cc2)n1,inactive
23,COc1ccc(Cl)cc1NC(=O)COc1ccc2c(c1)OCO2,inactive
24,C=CCNC(=S)N/N=C/c1ccc(OCc2ccccc2)cc1,inactive
25,Cc1nnc(SCC(=O)N/N=C/c2cn(-c3ccccc3)nc2-c2ccc(F)cc2)n1-c1ccccc1,inactive
26,Cc1ccc(Cc2nnc(SCC(=O)Nc3ccc(C)cc3C)[nH]c2=O)cc1,inactive

row,Structure (SMILES),Potency
1,Cc1ccc2cc(/C=N/NC(=O)[C@@H]3CCCN3)c(Cl)nc2c1,inactive
2,CSc1sc(C(=O)NNC(=O)c2ccc(Cl)cc2)c2c1C=CCC2,inactive
3,CCOC(=O)c1sc(N)c(C#N)c1COC(=O)C1=COCCO1,inactive
4,CCOC(=O)CSc1nc2c(c(=O)n(Cc3ccccc3Cl)c(=O)n2C)n1C,inactive
5,O=C(Nc1ccc(N2CCN(C(=O)C3CC3)CC2)cc1)c1cccs1,inactive
6,Cc1ccccc1OCc1nnc(SCC(=O)N2c3ccccc3Sc3ccc(Cl)cc32)o1,13.1 µM (active)
7,COc1ccc(OCC(=O)Nc2ccc(N3CCC(C)CC3)cc2)cc1,inactive
8,COc1ccccc1CCC(=O)NNC(=O)c1ccncc1,inactive
9,COc1ccc2c(c1)c(C(=O)N/N=C/c1cccs1)c(C)n2C,inactive
10,CCOC(=O)c1cc(C(=O)Nc2ccc(S(=O)(=O)Nc3ccc(OC)cc3)cc2)nn1C,11.7 µM (active)
11,O=C(O)c1ccccc1-c1ccccc1C(=O)Nc1ccccc1Br,inactive
12,Cc1ccc(OCCOc2cccc(/C=N/NC(N)=O)c2)cc1,inactive
13,CCOc1ccccc1C1CC(c2cccc(NS(C)(=O)=O)c2)=NN1C(=O)c1ccccc1 (centres undefined),13.1 µM (active)
14,COCCCNC(=O)Cn1c(=O)n(Cc2ccccc2Cl)c(=O)c2cc(OC)c(OC)cc21,inactive
15,COc1ccc(Nc2ncnc3sc(C)cc23)cc1,inactive
16,CN(c1cccc(NC(=O)Nc2ccc(Cl)cc2)c1)S(C)(=O)=O,inactive
17,CN(C(=O)COC(=O)c1nc(Cl)ccc1Cl)C1CCS(=O)(=O)C1 (centres undefined),inactive
18,O=C1CCC(C(=O)N2CCC(O)(c3ccccc3)CC2)CN1CCc1ccccc1 (centres undefined),inactive
19,Cc1ccsc1C(=O)N[C@@H](C)c1nnc2ccccn12,inactive
20,CCOc1ccc(CN2CCN(Cc3c[nH]c4ccccc34)CC2)cc1,inactive
21,Cc1cccc(C)c1NC(=O)NC1=CCCN1C,inactive
22,CC(Sc1nncs1)C(=O)NCc1ccc2c(c1)OCO2 (centres undefined),13.1 µM (active)
23,Cc1cc(=O)oc2cc(NC(=O)C(C)Oc3ccccc3)ccc12 (centres undefined),inactive
24,CC(C)NC(=O)CSc1nnc(COc2ccccc2Cl)o1,inactive
25,CCOCCCN(C(=O)Cn1nnc(-c2ccc(OC)c(OC)c2)n1)C(CC)C(=O)NC1CCCC1 (centres undefined),inactive
26,COc1cc(/C=N/NC(=O)CNC(=O)c2ccncc2)ccc1OC(C)=O,inactive
